The values that follow come from PubChem BioAssay AID2685 (National Center for Advancing Translational Sciences (NCATS), 2010).

Structures are written as SMILES. Among all 320,000 compounds or so, about 2,100 (0.66%) were called active. Another 53% or so got no clear call; they are omitted. This is one part of a sample in which actives are shown more often than they occur. Calls follow the shape of the dose curve; as a rule, active = well fitted inhibition curve with a large enough effect in the signal ratio, with a control signal flat (not every such curve was filed as active); inconclusive = small, poorly fitted or top-dose-only effect, or effect the other way, or a change in a side signal; inactive = flat fitted curve, though single readings scatter; the % refers to the signal ratio.
Potency is read from the fitted curve at half-maximal effect.

The assay can be described thus: qHTS Assay for Lipid Storage Modulators in Drosophila S3 Cells.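 As to cell number change: cells counted by Cell Tracker Red CMTPX staining in the red channel.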 As to lipid storage change, negative = inhibition: % is scaled to controls: 0 for no effect and ±100 for the full control effect. As to conditions: BODIPY lipid droplet fluorescence, 18-24 h, cells fed with added oleic acid; cell number change: measured here: cell count max response; series mostly up to 46.1 µM; lipid storage change, negative = inhibition: at the top concentration. The method, boiled down:
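Drosophila S3 cells loaded with oleic acid (400 uM, as added) and compounds at several concentrations; lipid droplets imaged by 488-nm laser-scanning cytometry, 500–530 nm intensity and object ratio to cell channel. Percent activity normalized to 20 uM Triacsin C.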
For the compound `Cc1cc(NS(=O)(=O)c2ccc(NC(=O)CN3C(=O)c4ccccc4C3=O)cc2)nc(C)n1`, the compound was called inactive. Still for that read-out and setting: next, `COc1ccc(C(c2c(NC(=O)c3ccco3)sc(C)c2C)N2CCOCC2)cc1` (centres undefined): “inactive”.

For the compound `CCn1c(C)[n+](CC)c2ccc(C(=O)N(C)c3ccccc3)cc21`, the “lipid storage change, negative = inhibition” value was -2.21% (inactive) and the cell number change amounted to 19.5%. In the case of `CN1CCN(S(=O)(=O)c2cccc(C(=O)Nc3ccccc3N3CCCC3)c2)CC1`, the “lipid storage change, negative = inhibition” value is -27.5% (inactive) and the cell number change amounted to 9.72%. The matching figures for `COc1ccc2c(c1)C(C)=CC(C)(C)N2S(=O)(=O)c1ccc(C)cc1`: 8.71% (inactive) and 5.92%. As for `CCC(NC(=O)Nc1nnc(C(F)(F)F)s1)(C(F)(F)F)C(F)(F)F`, the Potency is 16.4 µM (active) and the cell number change is -12.6%.

Consider `CC(NC(=O)c1ccccc1F)c1nnc(SCC(=O)N2CCN(c3ccccc3)CC2)n1C` (centres undefined), for which the Potency was 0.82 µM (active) and the cell number change was -26.5%.

With `O=C(NCc1ccc(Cl)cc1)c1cc([N+](=O)[O-])ccc1Cl`, the “lipid storage change, negative = inhibition” value is -6.86% (inactive) and the cell number change was determined as 16.3%.

On to `CCOC(=O)N1CCN(C(=O)c2ccc(Cn3c(=S)[nH]c4cc(OCC)c(OCC)cc4c3=O)cc2)CC1`, for which the “lipid storage change, negative = inhibition” value was 7.39% (inactive).

For `CC(NC(=O)C1CCCCC1)C(=O)NC1=NCCS1` (centres undefined), the Potency is 20.6 µM (active) and the cell number change is -6.79%. On to `CSc1ncccc1C(=O)Nc1cccc(S(=O)(=O)N2CCCCC2)c1`, for which the Potency is 16.4 µM (active) and the cell number change was 0.775%. On to `CCCC(O)(CCC)C(=O)NN(C(=O)OC)c1ccccc1`, for which the “lipid storage change, negative = inhibition” value is 7.85% (inactive) and the cell number change was determined as 12.3%. The matching figures for `CCc1ccc(NC(=O)CSc2nc(-c3ccc(C)cc3)nc3c2Cc2c(CO)cnc(C)c2O3)cc1`: -8.05% (inactive) and -9.8%.

`O=C(Oc1ccc(N(C(=O)c2ccncc2)S(=O)(=O)c2ccc(F)cc2)cc1)c1ccncc1`: the “lipid storage change, negative = inhibition” value is 7.39% (inactive). As for `Cc1cccc(N2C(=O)CC(N(C(=O)c3ccco3)c3cccc(C)c3)C2=O)c1` (centres undefined), the “lipid storage change, negative = inhibition” value is -2.05% (inactive) and the cell number change was 1.21%. Turning to `CC(=O)c1cc(-c2ccccc2)n(CC(=O)NC2CCCC2)c1C`, the “lipid storage change, negative = inhibition” value was -17.9% (inactive) and the cell number change is -1.74%.

For the compound `Cc1cccc(C2NC(c3cccc(C)c3)C([N+](=O)[O-])C(C)(C)C2[N+](=O)[O-])c1` (centres undefined), the Potency is 5.17 µM (active) and the cell number change came out at 3.3%.

Turning to `Cc1nn(-c2ccccc2)c(C)c1S(=O)(=O)O`, the “lipid storage change, negative = inhibition” value is 28.4% (inactive) and the cell number change turned out to be -1.62%. The matching figures for `COc1cccc(C2/C(=C(\O)c3ccc4c(c3)OCCO4)C(=O)C(=O)N2CCN(C)C)c1` (centres undefined): 10.2% (inactive) and -19.5%.

Take `CCCC(C(=O)NCCC(C)C)N(Cc1ccc(F)cc1)C(=O)c1snc(C(N)=O)c1N` (centres undefined): the “lipid storage change, negative = inhibition” value is 3.86% (inactive) and the cell number change is -7.77%. Regarding `COc1ccc(OC)c(NC(=O)C2CCCCC2C(=O)O)c1` (centres undefined), the “lipid storage change, negative = inhibition” value was 4.14% (inactive) and the cell number change is 2.85%. With `CC(=O)Nc1cccc(C(=O)NCCc2ccco2)c1`, the “lipid storage change, negative = inhibition” value is 20.2% (inactive) and the cell number change came to 7.92%. The matching figures for `COc1ccc(-n2nc(C(=O)NCC(=O)NCCCN3CCOCC3)c3ccccc3c2=O)cc1`: 19.1% (inactive) and -8.11%. For the compound `O=C(CN(Cc1ccccc1)C(=O)CCC(=O)Nc1nccs1)NCc1ccccc1`, the “lipid storage change, negative = inhibition” value was -11.3% (inactive) and the cell number change is -17.1%.

`Cc1ccc(-c2ccc3nnc(SCC(=O)NCC4CCCO4)n3n2)cc1` (centres undefined): the “lipid storage change, negative = inhibition” value is -0.391% (inactive) and the cell number change is 7.62%.

With `COc1ccc([C@@H]2[C@@H]3C(=O)N(C(C)(C)C)C(=O)[C@@H]3[C@]3(C)C(=O)N(c4ccc(C(F)(F)F)cc4)C(=O)N23)cc1`, the “lipid storage change, negative = inhibition” value is -1.6% (inactive) and the cell number change was 14.7%. In the case of `CCCCn1c(-c2ccc(C(C)(C)C)cc2)nc2cc3[nH]c(=O)c(C(C)C)nc3cc21`, the “lipid storage change, negative = inhibition” value was -35.3% (inactive) and the cell number change was -12.9%. Turning to `Cc1cccc(NC(=S)NCC(c2cccnc2)N2CCOCC2)c1` (centres undefined), the “lipid storage change, negative = inhibition” value is 16.3% (inactive) and the cell number change is 16.1%. Consider `CCc1ccc(N(CC(=O)NC(C)C)C(=O)CCC(=O)Nc2ccccn2)cc1`, for which the “lipid storage change, negative = inhibition” value is 13.9% (inactive) and the cell number change is -21%.

Regarding `Cc1cc(C)nc(SCC(N)=O)n1`, the “lipid storage change, negative = inhibition” value was 4.3% (inactive) and the cell number change stood at 14.6%. Regarding `O=c1c2cnn(-c3ccccc3)c2ncn1Cc1ccccc1`, the “lipid storage change, negative = inhibition” value was 1.05% (inactive) and the cell number change was -12.8%. On to `Cc1ccc(NC(=O)CSc2nnc(C3CC3)n2N)cc1S(=O)(=O)N1CCOCC1`, for which the “lipid storage change, negative = inhibition” value was 8.03% (inactive) and the cell number change is 12.4%. In the case of `CC(=O)C1=C(O)C(=O)N(c2ccc(S(N)(=O)=O)cc2)C1c1cccc([N+](=O)[O-])c1` (centres undefined), the “lipid storage change, negative = inhibition” value was -11.7% (inactive) and the cell number change amounted to 5.32%.

As for `CCOc1ccc(NC(=O)C2CCC(CNc3c(N4CCCCC4)c(=O)c3=O)CC2)cc1` (centres undefined), the “lipid storage change, negative = inhibition” value was 2.07% (inactive). Take `Cc1ccc(-n2nc(C)c(C(=O)N3CCN(C(=O)c4ccco4)CC3)c2-n2cccc2)cc1`: the Potency was 16.4 µM (active) and the cell number change is -18.3%.

Take `CCOc1ccccc1C(=O)NC(CO)C(=O)O` (centres undefined): the Potency was 20.6 µM (active) and the cell number change is -20.4%.

As to `Cc1cc(C(=O)COC(=O)/C=C/c2cccc(F)c2)c(C)n1C`, the “lipid storage change, negative = inhibition” value was 7.92% (inactive) and the cell number change came to 5.66%.

Turning to `CCC(=O)NC(=S)Nc1ccc(NC(=O)c2ccc(Br)o2)cc1`, the cell number change was found to be -10.2% and the lipid storage change, negative = inhibition is -15.2% [at 9.22 µM] (inactive). The matching figures for `CCOc1ccc(NC(=O)Nc2cccc(C(=O)O)c2)cc1`: 14.2% and 5.5% (inactive). For the compound `O=C1c2ccccc2NC(c2cccc([N+](=O)[O-])c2)N1CCc1ccccc1` (centres undefined), the Potency was 5.8 µM (active) and the cell number change worked out at 8.73%. In the case of `COc1ccc(S(=O)(=O)N2CCN(C(=O)C3CC3)CC2)cc1`, the “lipid storage change, negative = inhibition” value is -28.4% (inactive) and the cell number change is 0.403%. For the compound `COc1ccc2[nH]cc(CCNS(=O)(=O)c3ccc(C)cc3)c2c1`, the “lipid storage change, negative = inhibition” value was -1.15% (inactive) and the cell number change worked out at 2.67%. In the case of `O=C1NC(c2ccccc2Cl)Nc2ccccc21` (centres undefined), the “lipid storage change, negative = inhibition” value was -6.86% (inactive) and the cell number change amounted to -2.9%.

For `O=C(c1ccccc1)N1CCN(c2ccccc2F)CC1`, the call was inactive.

Regarding `COc1ccccc1-c1nc(S(=O)(=O)c2ccccc2)c(N2CCCCC2)o1`, the Potency was 4.11 µM (active) and the cell number change is -11.8%.
